# Compounds with a hit are over-represented: about 3% of the library has one in this group of screens.
# 14-3-3 Bad PPI: disrupts binding of bovine 14-3-3 zeta to phospho-Bad peptide. TR-FRET 14-3-3zeta/Dy647-pBad peptide displacement, 1 h. 220,000 tested, 0.71% active. inhibition, % at 21.7 µM;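 active means inhibition above about 70%, limit read from the data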;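 further: 0% = full 14-3-3 plus peptide FRET controls and 100% = background without 14-3-3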
# Target sequence (P63103 whole entry, looked up): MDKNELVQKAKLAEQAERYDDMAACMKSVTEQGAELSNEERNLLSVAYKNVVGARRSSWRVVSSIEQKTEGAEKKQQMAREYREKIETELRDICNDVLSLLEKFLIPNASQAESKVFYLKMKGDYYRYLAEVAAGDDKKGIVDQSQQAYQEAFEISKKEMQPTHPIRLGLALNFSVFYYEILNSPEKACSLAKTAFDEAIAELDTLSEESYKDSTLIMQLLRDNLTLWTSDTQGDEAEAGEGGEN
# zVAD death inh: L929 zVAD cell death inhibition. L929 zVAD necroptosis rescue, ATP luminescence, 24 h; with zVAD 60 µM. viability rescue, % at 10 µM. 220,000 tested, 0.38% active. AID 1377;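 active means activation, scaled between plate controls, above about 75%, limit read from the data; inactive means activation under that limit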;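 further: 0% = zVAD with DMSO and 100% = DMSO alone without zVAD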
# TNF necrop inh: blocks TNF-alpha induced death of Jurkat FADD-/- cells; Jurkat FADD-/- TNF necroptosis rescue, ATP luminescence, 24 h; 0 = TNF only, 100 = no-TNF cells; activation (protection from cell death), % at 10 µM; 220,000 tested, 0.068% active;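 active means activation, meaning protection from cell death, of at least 50% relative to plate controls; inactive means activation below 50%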;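 further: necroptosis triggered by 40 ng/mL TNF-alpha added together with compound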
# Calpain2 inh: calpain II (pig) inhibition. purified calpain II, fluorogenic peptide substrate, 30 min. inhibition, % at 16 µM. 220,000 tested, 0.37% active;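 active means inhibition above about 50%, limit read from the data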
# HMGR II inh: blocks class II HMG-CoA reductase of Enterococcus faecalis; purified E. faecalis HMGR, NADPH absorbance 340 nm kinetic; inhibition, % at 10 µM; 190,000 tested, 0.41% active; AID 1066;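 active means inhibition above a set limit, the median over all tested compounds plus 3 SD, cut at about 9.5% in these data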;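 further: enzyme runs in reverse so mevalonate oxidation gives rising NADPH absorbance; 0% = complete reaction with DMSO and 100% = background rate lacking mevalonate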
# ROMK mod: human ROMK K+ channel modulation, primary screen. P48048. Tet-inducible ROMK, thallium flux fluorescence; actives lie on both sides. B-score at 10 µM. 130,000 tested, 2% active;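 active means signal ratio slope over the read window, or its plate-corrected B-score, at least 3 SD from the plate mean, either direction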;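 further: B-score of the F/F0 ratio slope over 7 to 12 s after thallium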
# Target sequence (P48048 whole entry, looked up): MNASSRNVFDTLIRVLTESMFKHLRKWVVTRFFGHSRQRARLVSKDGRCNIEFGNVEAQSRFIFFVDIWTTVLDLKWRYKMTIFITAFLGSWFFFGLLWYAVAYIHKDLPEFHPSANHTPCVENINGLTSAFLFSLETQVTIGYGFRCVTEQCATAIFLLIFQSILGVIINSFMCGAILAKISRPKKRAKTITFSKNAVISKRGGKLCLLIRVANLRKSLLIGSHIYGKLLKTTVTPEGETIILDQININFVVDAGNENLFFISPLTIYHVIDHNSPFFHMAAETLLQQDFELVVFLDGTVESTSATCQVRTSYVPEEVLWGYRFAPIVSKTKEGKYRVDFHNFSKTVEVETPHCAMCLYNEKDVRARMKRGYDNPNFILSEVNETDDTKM
# Numbers without * were called inactive; i = inactive; . = no result shown; [ ] = dose if it differs, or a comment.
SMILES,14-3-3 Bad PPI,zVAD death inh,TNF necrop inh,Calpain2 inh,HMGR II inh,ROMK mod
CCOc1ccc(-c2nnc3sc(-c4ccccc4OC)nn23)cc1,.,-0.2,-0.5,.,.,3.32*
O=C(O)c1ccccc1C(=O)c1ccc(Br)s1,-2.2,1.6,-0.8,-8.3,-0.1,1.01
O=C(NC(=S)N1CCN(c2nc(-c3ccccc3)cs2)CC1)c1cncc(Br)c1,-41.1,1.0,-0.1,-104.9,4.7,4.82*
COc1ccc(C2CC(c3cccs3)=Nc3ccccc3S2)cc1 (centres undefined),-11.2,0.4,-4.8,40.1,-1.9,-0.787
CC/C(=N/Nc1ccc(Cl)cc1)c1cnnc(SC)n1,-17.2,3.4,1.5,-1.3,-2.0,0.148
C1COCCNCCOCCOCCOCCN1,-7.4,0.7,1.7,-0.4,-1.3,-0.1
CC1(CCc2ccccc2)NC(=O)N(CC(=O)Nc2ccc(S(N)(=O)=O)cc2)C1=O (centres undefined),41.6,3.5,0.8,-31.9,0.9,0.909
COc1ccc(C(=O)COC(=O)[C@H](C)Nc2ccc(C(F)(F)F)cc2[N+](=O)[O-])c(OC)c1,-4.4,0.2,-1.5,-73.7,-4.1,.
O=C(Nc1ccccc1Cl)Nc1cccnc1Cl,-8.7,-1.4,-4.5,1.8,-2.4,-0.016
O=C(Nc1ccc(Cl)c(Cl)c1)Nc1nccs1,3.9,0.8,-12.7,0.3,.,.
O=c1cc(-c2ccccc2F)oc2ccccc12,1.5,1.0,-1.8,-4.6,-3.5,0.0833
Nc1nc(SCn2nnc3ccccc3c2=O)n[nH]1,0.9,-1.4,-0.5,31.7,-2.8,0.936
COc1cccc(CN(C(=O)Cc2c[nH]c3ccccc23)C(C(=O)NC2CCCCC2)c2ccc(C)o2)c1 (centres undefined),-4.7,0.4,2.7,-31.2,1.6,-0.532
CCN(C(=O)CN1CCOCC1)c1c(N)n(Cc2ccccc2)c(=O)[nH]c1=O,-13.6,6.8,0.7,-30.0,1.2,-0.514
COc1ccc(-c2nc(CC(=O)O)cs2)cc1OC,81.2*,-0.3,1.0,-173.0,-7.4,-0.0801
O=[N+]([O-])c1ccc(NCCCNS(=O)(=O)c2ccccc2)c(Cl)c1,23.1,-0.5,1.2,38.9,-6.3,-1.79
CN(C)S(=O)(=O)c1cccc(COC(=O)c2ccc(Cl)cc2O)c1,5.2,0.6,-1.2,13.0,.,.
Cc1cccc(-c2ncc(CN3CCN(CC(C)C)C(CCO)C3)cn2)c1 (centres undefined),1.0,-0.6,1.0,16.8,9.6*,0.204
COc1cccc2sc(Nc3nc4ccc(NC(C)=O)cc4s3)nc12,80.1*[fluorescence artefact?],0.9,1.6,-244.1,-8.3,0.911
CSc1nsc2nc(=O)c(/C=C3\C=Nc4ccccc43)c(N)n12,-9.3,5.7,-0.6,-0.8,-8.4,2.07*
COc1ccc(C2C(C(=O)O)CCC(=O)N2c2ccc(C)cc2)cc1OC (centres undefined),-1.4,-0.9,0.6,-2.8,.,.
COC(=O)c1nn(-c2ccccc2)c(Cl)c1/C=N/OCc1ccc(C)cc1,23.8,0.0,-4.0,13.9,-3.2,.
CCn1c(/C(C#N)=N/O)nc2ccccc21,-0.2,0.8,1.7,0.9,-0.4,-0.726
CC(C(=O)Nc1ccccc1Oc1ccccc1)c1ccccc1 (centres undefined),9.7,.,-0.4,52.3*,1.8,-0.0727
Cc1nc2ccccn2c1C(=O)CSc1cccc(Cl)c1,-1.2,-0.9,-1.0,5.5,-9.5,-2.25
SMILES,14-3-3 Bad PPI,zVAD death inh,TNF necrop inh,Calpain2 inh,HMGR II inh,ROMK mod
CC(C)(C)c1cc(CCC(=O)NN)cc(C(C)(C)C)c1O,-19.6,2.7,0.7,-19.9,1.9,-0.072
COc1ccc(Cl)cc1NC(=O)CN1CCC(n2nnc3cc(C)ccc32)CC1,12.0,-0.4,-1.7,-109.4,-3.8,-0.861
O=C(Nc1ccccc1Cl)C1CCCN(S(=O)(=O)c2ccc(F)cc2)C1 (centres undefined),77.4*,0.6,0.4,18.5,-3.4,-0.0378
COc1cccc(Cn2c(=S)[nH]c3ccc(N4CCOCC4)cc3c2=O)c1,0.0,0.6,2.2,-253.4,-7.2,-0.988
Cn1c(/C(C#N)=N/O)nc2ccccc21,1.0,-0.2,-1.1,-15.0,10.9*,0.446
CC(C)CN1CCN(Cc2nc(C(C)C)cs2)CC1CCO (centres undefined),0.0,-0.3,0.2,2.4,10.6*,-0.0492
NC(=O)CSc1nnc(-c2ccc([N+](=O)[O-])cc2)o1,1.3,1.1,-0.1,-12.5,14.2*,-0.033
COc1ccc2nc(-n3c(O)c(C4=c5ccccc5=NC4=O)[nH]c3=S)sc2c1,96.4*[fluorescence artefact?],-0.5,-1.6,-44.4,-2.4,.
O=C(CN1CCN(CCO)CC1)Nc1ccccc1,73.3*,0.8,-0.6,20.0,-1.0,-0.614
CCc1cc2c3c(c1)/C(=C1/SC(N)=NC1=O)C(=O)N3C(C)(C)C=C2C,-6.8,1.2,-6.2,-24.0,-0.7,-0.481
COc1ccccc1C(=O)N/N=C(\C)c1ccc(NC(=O)C2CC2)cc1,-13.7,0.5,2.7,-18.4,-0.4,0.177
COc1ccc(C(=O)NC(=S)Nc2ccc(Cc3ccncc3)cc2)cc1,80.7*,0.8,-2.5,-4.4,2.7,.
O=C(CN1C(=O)/C(=C/c2cccc(Br)c2)SC1=S)NC1=NCCS1,7.7,-0.4,2.7,83.8*,4.2,-1.31
COc1ccc(C(=O)C(c2ccccc2)N2CCOCC2)cc1 (centres undefined),71.0*,-0.2,-0.3,-26.0,-1.2,-0.169
O=C(CCCCCN1C(=O)c2ccccc2C1=O)Nc1ccc(S(=O)(=O)N2CCCCC2)cc1,1.7,0.9,-9.5,53.4*,-5.0,-0.0496
CC(C(=O)Nc1ccccc1-c1ccccc1)N1CCN(C(=O)c2ccccc2)CC1 (centres undefined),-7.5,-0.8,-2.7,-11.6,.,.
CC1CCN(C(C)C(=O)Nc2ccccc2-c2ccccc2)CC1 (centres undefined),84.7*,-0.4,-1.1,1.7,-1.9,.
Cc1ccc(-c2ccc(/C=C3\SC(N4CCOCC4)=NC3=O)o2)cc1,-14.5,-2.4,-5.7,-42.5,11.6*,-2.75
CCOC(=O)C(=CNc1cccc(C)c1C)C(=O)OCC,-7.5,-0.4,-7.5,52.1*,-1.5,-0.311
COc1cc(NS(=O)(=O)c2ccc(NC(=S)NC(=O)CC(C)C)cc2)nc(OC)n1,-0.2,-0.6,-0.4,-25.6,12.8*,0.806
COc1ccc(C(=O)Nc2c(Cl)cc(Cl)cc2C(=O)N2CCOCC2)cc1,-3.3,-0.4,-0.6,13.0,-6.7,0.115
CCOC(=O)C(=CNc1ccc(C)cc1C)C(=O)OCC,-1.2,1.6,-7.2,30.2,-7.3,.
COc1cc(CN2CCNC(=O)C2CC(=O)N2CCc3ccccc3C2)cc(OC)c1 (centres undefined),13.2,-0.8,0.2,-18.8,-8.8,-0.00252
Cn1c(=O)n(C)c2cc([N+](=O)[O-])c(N3CCN(CCO)CC3)cc21,3.9,-0.4,0.5,66.4*,-1.4,0.0562
